# Assay outcomes from PubChem.
# AMA1 RON2 block: disrupts binding of P. falciparum AMA1 to RON2 | Potency, µM (highest dose often 58.2 µM), for the others: top-dose activity change, negative = inhibition, hits mostly inhibitors | AID 720542 | AlphaScreen AMA1-biotinylated RON2 peptide binding | 0.2% of 360,000 active;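 further: potency means the concentration at half of the fitted maximal effect; 0% = vehicle wells and -100% = peptide control; nearly all actives have a fitted effect of over 45% in size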
#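 AMA1 (3D7) with his tag at 25 nM final met compounds first, then biotinylated RON2 peptide at 25 nM; detection used donor plus acceptor beads, 10 µg/mL apiece, read by AlphaScreen after 30 min at room temperature.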
# SARS PLpro yeast: inhibitors of SARS-CoV papain-like protease in yeast; S. cerevisiae expressing SARS-CoV PLpro, growth rescue; Potency, µM (titrated, usually from 32.9 µM), without a hit: at the highest dose activity, positive = growth rescue, hits mostly activators; 0.19% of 330,000 active; calls by dose curve; further: potency means the concentration at half of the fitted maximal effect; 0% is about no effect; nearly all actives have a fitted effect of over 55% in size
# Cycloheximide cs: affects cycloheximide protein synthesis inhibition readout, counter-screen; max response, %; cell reporter, cycloheximide protein synthesis inhibition counterscreen; 12% of 300,000 active; in the data active means max response mostly above about 13%, no sharp cut-off; inactive means mostly below about 14%; further: read at 38.3 µM for the half of the compounds with a filed dose; 0% is about no effect
# Pf growth 48h: inhibits P. falciparum growth in the first generation, 48 h; P. falciparum luciferase growth in erythrocytes, 48 h; Potency, µM (highest dose often 28.7 µM), for the others: at the top dose activity change, negative = inhibition, usual class: inhibitors; 5.9% of 310,000 active; further: potency means the concentration at half of the fitted maximal effect; on the % scale 0 is the no-effect control and ±100 the full control effect
#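 Firefly luciferase activity from engineered P. falciparum reports growth; inhibitors lower the luminescent signal. Cultures contained 2% hematocrit erythrocytes at 0.1% final parasitemia.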
# Pf growth 96h: inhibits malaria parasite growth, 96 h; P. falciparum luciferase reporter growth, 96 h; Potency, µM (titrated, usually from 28.7 µM), for inactives: at the highest dose activity change, negative = inhibition, actives largely listed as inhibitors; 6.9% of 320,000 active; further: potency means the concentration at half of the fitted maximal effect; on the % scale 0 is the no-effect control and ±100 the full control effect
#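 Infected RBCs, 2% Hct / 0.05% parasitemia final; luciferase-reporter P. falciparum; cpd 96 h, 37 C, 5% CO2; luciferase detection reagent; luminescence.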
# Shiga inhibitor: inhibitors of Shiga toxin in Vero cells; 9.2% of 290,000 active; Vero cells, Shiga toxin protein synthesis inhibition reporter; AID 2315; inhibition, % at 38.7 µM; in the data active means inhibition mostly above about 28%, no sharp cut-off; inactive means mostly below about 43%; further: 0% is about no effect
# * marks the source's active call; other numbers are inactive results; ? = inconclusive; / = no result shown; [ ] = remark or other dose. Only some compounds are listed: those with a hit (about 19% of all), similar ones and a draw of the others. Unless noted, the call rests on the fitted dose curve; in most records, active means well fitted curve in the direction sought with a large enough effect; inconclusive means small, poorly fitted or top-dose-only effect, or another doubt; inactive means no such curve, though single readings can be large; an effect the other way counts as inactive or inconclusive.
SMILES,AMA1 RON2 block,SARS PLpro yeast,Cycloheximide cs,Pf growth 48h,Pf growth 96h,Shiga inhibitor
COc1ccc(CNC(=O)c2cn(Cc3ccccc3OC)c(=O)s2)cc1,-5%,/,/,/,/,/
COc1cc2c(cc1NC(=O)C(C)Sc1ccc(NC(C)=O)cc1)oc1ccccc12 (stereo not drawn),9%[11.6 µM],-5%,21*,-23%,?,12
CCN(CC(=O)Nc1ccc(NC(C)=O)cc1)C(=O)c1ccc(Sc2nncn2C)c([N+](=O)[O-])c1,37%,/,/,/,/,/
CC1=C(C(=O)N(C(C)C)C(C)C)CC(CC(=O)NC2CCCCC2)C(=O)N1CCCN1CCCC1=O (stereo not drawn),13%,/,/,/,/,/
CCOc1ccc(-c2nonc2NC(=O)c2ccco2)cc1OCC,-11%,0%,18,0.37µM*,?,36*
O=C(CSc1ccc([N+](=O)[O-])cn1)Nc1cc(C(F)(F)F)ccc1N1CCOCC1,-13%,1%,-3,5.2µM*,-25%,8
CC(NCC1(N2CCOCC2)CCCCC1)C(=O)Nc1ccc(Cl)cc1Cl (stereo not drawn),-5%,-3%,14,?,9.3µM*,-4
COC(=O)CCC(=O)N1CCC(CCC(=O)NCc2ccc(F)cc2)CC1,-1%,-1%,-2,-6%,5.2µM*,-8
O=C(/C=C/c1ccc(Cl)cc1)N1CCN(c2c(Cl)cccc2[N+](=O)[O-])CC1,-22%,-22%,-5,-29%,?,20
COC(=O)[C@@]12CCCCN1[C@H](c1ccc(-c3ccc(F)cc3)c(OC)c1)[C@H]1C(=O)N(C)C(=O)[C@H]12,4%,-8%,/,/,/,/
Cc1ccc(-n2nnnc2SCC(=O)NC(C(=O)O)(c2ccccc2)c2ccccc2)cc1C,7%,1%,-8,-4%,44%,-3
CCc1ccc2c(c1)C(NC(C)=O)C(=O)N2CCN1CCOCC1 (stereo not drawn),11%,-2%,-1,14%,-7%,-2
Cc1ccnc(SCC(=O)c2cc3ccccc3o2)n1,11%,6%,13*,0%,8%,25
CCCCOc1ccc(C(=O)Nc2ccncc2)cc1,6%,-21%,26*,?,-11%,94*
Cn1c(=O)oc2cc(S(=O)(=O)NCCC(=O)N3CCN(c4ccccc4)CC3)ccc21,0%,-2%,3,?,13µM*,8
CC(C)(C)C1N=C(c2ccc3ccccc3c2)OC1=O (stereo not drawn),-4%,-6%,/,28%,22%,/
O=C(CCc1nnc(CCCc2ccccc2)o1)NCCc1ccco1,-4%,-1%,43*,21%,9.3µM*,74*
COC(=O)c1cc(=O)n(-c2ccc(C(F)(F)F)cc2)[nH]1,1%,8%,6,-23%,-5%,3
CCCCOC(=O)n1c(=O)oc2ccccc21,7%,-5%,26*,75%,?,44
CS(=O)(=O)c1ccc(-c2nnc(NC(=O)c3ccc(S(=O)(=O)N4CCCC4)cc3)o2)cc1,41%,17%,/,13µM*,7.4µM*,/
CC(NCC1(N2CCOCC2)CCCCC1)C(=O)N1CCc2ccccc21 (stereo not drawn),-1%,9%,2,?,/,-9
CCn1c(=O)c(C(=O)CN2CCN(S(=O)(=O)c3ccc(C)cc3C)CC2)c(N)n(Cc2ccccc2)c1=O,-12%,13%,-3,?,8.3µM*,-3
CC(=O)NC1CC2CCCC(C1)N2C(=O)Nc1ccccc1C (stereo not drawn),14%,/,/,/,/,/
Cc1cc(Cl)ccc1OCC(=O)NNC(=O)c1cnccn1,64%,15%,17,?,8.3µM*,9
O=C(Cc1ccccc1)Nc1nc(=O)c2ccccc2s1,9%,?,0,52%,71%,-3
SMILES,AMA1 RON2 block,SARS PLpro yeast,Cycloheximide cs,Pf growth 48h,Pf growth 96h,Shiga inhibitor
O=C(CSc1cccc[n+]1[O-])Nc1ccc(N2CCOCC2)cc1,/,1%,7,13%,25%,38
CC(=O)CSc1nc2ccccc2s1,18%,2%,25*,84%,57%,61
Cn1c(SCC(N)=O)nnc1-c1cnccn1,-1%,1%,4,29%,15%,2
O=C(c1cc(-c2ccc(Cl)cc2Cl)on1)N1CCOCC1,20%,-10%,25*,169%,-13%,59
Cc1nnc(SCC(=O)n2c3c(c4ccccc42)CCCC3)s1,-7%,-1%,-1,29%,/,-9
Cc1cc(NC(=O)CS(=O)(=O)c2cn(Cc3ccccc3Cl)c3ccccc23)no1,-4%,7%,-2,0%,0.59µM*,-11
CC12CN(NC(=O)c3ccccc3F)C3(C#N)CC1CCC23C (stereo not drawn),5%,0%,-3,-1%[5.75 µM],?,-3
CCc1ccccc1NC(=O)CCCSc1nc2ccccc2s1,6%,14%,12*,-5%,-3%,13
O=C(Nc1ccc2c(c1)OCCO2)c1cccc(C(=O)Nc2ccc3c(c2)OCCO3)c1,-8%,-2%,34*,49%,15%,37*
CCN(CC)C(=O)Oc1ccc2ccccc2c1Cl,-18%,1%,43*,42%,?,80*
Cc1ccc(OCC(=O)O/N=C(\N)Cc2ccc([N+](=O)[O-])cc2)cc1C,-1%,-4%,1,?,18%,-5
CCCNC(=O)C1(C)CCCN(Cc2ccc(Oc3ccccc3)cc2)C1 (stereo not drawn),11%,/,/,/,/,/
COc1cc2c(cc1C1NC(=S)NC(C)=C1C(N)=O)CCCC2 (stereo not drawn),0%,2%,2,14%,36%,13
CCOC(=O)C1(CC2CCCCO2)CCN(S(=O)(=O)c2ccccc2)CC1 (stereo not drawn),2%,0%,-1,?,?,-4
CCC(C)(C)C1CCc2[nH]nc(C(=O)NCCN3CCOCC3)c2C1 (stereo not drawn),-2%,5%,/,?,?,/
CC(OC(=O)Cn1cnc2c1c(=O)n(C)c(=O)n2C)C(=O)NC(C)c1ccc(Cl)cc1Cl (stereo not drawn),-15%,3%,/,?,45%,/
O=c1c(Cl)cc(Cl)nn1-c1ccccc1,17%,-28%,-2,-7%,-27%,-9
COc1ccc(N2CC(NC(=O)N3CCc4ccccc43)CC2=O)cc1OC (stereo not drawn),0%,-2%,1,-9%,-19%,12
Cc1cc(C)c2c(n1)nn1c(N3CCN(c4ccccc4)CC3)cc(C)nc21,18%,11%,-2,?,?,-12
Cc1ccc(Cc2nc3ccccc3[nH]2)cc1,17%,2%,8,1%[0.00184 µM],-29%,31
C=CCSc1nncn1/N=C/c1ccc(OC)cc1,-3%,4%,37*,148%,171%,76*
N#Cc1cnc(NN)nc1,-4%,2%,-2,10µM*,?,1
O=C(NC(=S)NCc1cccnc1)c1ccc([N+](=O)[O-])cc1,0%,3%,7,?,33%,-4
O=C(COC(=O)CNS(=O)(=O)c1ccc(F)c(F)c1F)NCCc1ccccc1,-6%,-1%,46*,112%,82%,49*
COc1ccc(Cl)cc1NC(=O)Nc1cc(C)on1,0%,-4%,36*,192%,?,61*
